TDP1 inh: inhibitors of human tyrosyl-DNA phosphodiesterase TDP1; Q9NUW8; recombinant TDP1, AlphaScreen DNA substrate cleavage; Potency, µM (top dose mostly 130 µM), for the others: top-dose activity change, negative = inhibition, most hits filed as inhibitors; 0.28% of 350,000 active; AID 485290; also: potency is read from the fitted curve at half-maximal effect; nearly all actives have a fitted effect of over 40% in size
Target sequence (Q9NUW8 whole entry, looked up): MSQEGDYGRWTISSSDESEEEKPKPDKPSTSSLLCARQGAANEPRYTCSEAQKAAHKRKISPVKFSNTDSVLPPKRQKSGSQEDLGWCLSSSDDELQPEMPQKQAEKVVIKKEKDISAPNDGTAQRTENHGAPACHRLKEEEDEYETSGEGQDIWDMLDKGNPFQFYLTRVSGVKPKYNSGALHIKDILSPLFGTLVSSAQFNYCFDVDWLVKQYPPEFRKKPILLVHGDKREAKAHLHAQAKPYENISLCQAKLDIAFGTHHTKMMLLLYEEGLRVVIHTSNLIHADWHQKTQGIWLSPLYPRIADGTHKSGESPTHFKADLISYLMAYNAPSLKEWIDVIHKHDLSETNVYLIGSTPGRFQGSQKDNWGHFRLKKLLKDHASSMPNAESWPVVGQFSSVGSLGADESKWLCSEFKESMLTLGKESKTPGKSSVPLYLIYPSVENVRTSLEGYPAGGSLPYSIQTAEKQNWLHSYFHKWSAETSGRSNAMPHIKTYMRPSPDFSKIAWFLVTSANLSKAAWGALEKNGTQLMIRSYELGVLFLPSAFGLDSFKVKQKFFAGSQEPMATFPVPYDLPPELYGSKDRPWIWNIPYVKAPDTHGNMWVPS
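AlphaScreen read-out: signal falls as enzyme removes the 3' tyrosine-FITC from a 5'-biotinylated DNA oligo (15 nM, 5 min, RT). Enzyme was E. coli-made recombinant Tdp1 at 1 nM, exposed to compound for 15 min beforehand; beads 10 ug/ml, 10 min.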
ELG1 repair inh: blocks ELG1-dependent DNA repair in HEK293T cells. HEK293T ELG1-luciferase reporter, luminescence, 16 h; DNA damage induced by 5-fluorouridine. Potency, µM (titrated, usually from 46.1 µM), for inactives: at the highest dose activity change, negative = inhibition, hits mostly inhibitors. 2.3% of 330,000 active. AID 504467; also: potency is read from the fitted curve at half-maximal effect; nearly all actives have a fitted effect of over 55% in size
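Cells (2,000 per well) received 5-fluorouridine plus test compound or DMSO and were incubated 16 hr at 37 °C, 5% CO2. Luciferase activity was read by luminescence 30 min after ONE-Glo addition; signal suppression marked inhibition of damage-induced ELG1 function.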
Giardia killer: kills Giardia lamblia; Giardia lamblia trophozoite viability; activity change, % at 7.66 µM, hits read low; 0.15% of 340,000 active; in the data active = activity change below about -80%; inconclusive = between about -30% and that limit;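 also: parasites exposed to compound for two days anaerobically before the ATP read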
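ATP-content bioluminescence gauges trophozoite survival. Cells (100/well) receive compound and incubate anaerobically for 48 hrs at 37 deg C; detection reagent follows for 15-30 min at room temperature.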
DT40 TDP1 no CPT: qHTS for Inhibitors of human tyrosyl-DNA phosphodiesterase 1 (TDP1): qHTS in cells in absence of CPT; AID 686978, 2013; DT40 Tdp1-/- hTDP1 cells, no CPT, ATP luminescence, 48 h; 15% of 420,000 active; Potency, µM (doses to about 46.2 µM), inactives show top-dose activity change, negative = growth inhibition, most hits filed as inhibitors; also: potency is read from the fitted curve at half-maximal effect; nearly all actives have a fitted effect of over 55% in size
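Chicken DT40 Tdp1-/- cells complemented with human TDP1, screened without camptothecin (DMSO vehicle only), 400 cells/well. Compounds pin-transferred, cells incubated at 37 °C for at least 48 hr. Growth read as ATP-dependent luminescence (CellTiter-Glo, 30 min at RT).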
DT40 TDP1 CPT: growth inhibition of DT40 Tdp1-/-;hTDP1 cells with camptothecin (screen for TDP1 inhibitors) | chicken DT40 Tdp1-/-;hTDP1 cells + 20 nM CPT, ATP luminescence, 48 h | Potency, µM (titrated, usually from 46.2 µM), inactives show at the top dose activity change, negative = growth inhibition, most hits filed as inhibitors | 12% of 420,000 active | AID 686979; also: potency is read from the fitted curve at half-maximal effect; nearly all actives have a fitted effect of over 55% in size
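Cell growth measured by CellTiter-Glo luminescence after a minimum 48 h, 37 C compound exposure with 20 nM CPT in Tdp1-knockout DT40 cells stably expressing hTDP1, seeded 400/well; qHTS titration format.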
IL1B secr inh: inhibitors of inflammasome signaling (IL-1 beta secretion); THP-1 LPS/ATP IL-1B secretion, AlphaLISA, 16 h; active compounds read low; activity change, % at 57.5 µM; 4.7% of 360,000 active; AID 743279; in the data active = activity change below about -50%; inconclusive = mostly about -30% to -49%
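THP-1 cells pretreated 1 hr with compounds (up to 57.5 uM final), then stimulated with LPS (250 ng/mL final) plus ATP (1.25 mM final); secreted IL-1B measured by AlphaLISA after 16 hr, decreased signal indicating inhibition.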
Active calls of the source: *; ? = inconclusive; . = no result shown; [ ] = dose if it differs, or a comment. A selection: hits, their analogues and other compounds. The true share with any hit is near 19%. Unless noted, calls follow the shape of the dose curve; as a rule, active = well fitted curve in the direction sought with a large enough effect; inconclusive = small, poorly fitted or top-dose-only effect, or another doubt; inactive = no such curve, though single readings can be large; an effect the other way counts as inactive or inconclusive. % is scaled to controls: 0 for no effect and ±100 for the full control effect.

SMILES	TDP1 inh	ELG1 repair inh	Giardia killer	DT40 TDP1 no CPT	DT40 TDP1 CPT	IL1B secr inh
Cc1ccc(C(=O)c2oc3ccccc3c2NC(=O)c2cc(-c3ccccc3)on2)cc1F	6%	.	.	-14%	-4%	.
O=C(CSc1nnc(CN2CCCCC2)n1-c1ccccc1)c1ccc2c(c1)OCO2	5%	-11%	2	21µM*	?	-7
COC(=O)c1ccc(C(C(=O)NC2CCCCC2)N(Cc2ccc(F)cc2)C(=O)Cc2cccs2)cc1 (stereo unspecified)	0%	-6%	-5	12µM*	9.2µM*	-8
CCc1nnc(SCc2cccc(Cl)c2)c2cc3sccc3n12	-5%	.	.	?	?	.
CC(=O)c1cccc(NS(=O)(=O)c2ccc(N/C=C/C(=O)c3ccc(F)cc3)cc2)c1	-3%	?	8	18µM*	12µM*	-76*
CC1(C)COC2(OC1)C(=O)Nc1ccccc12	-5%	-11%	3	-11%	2%	14
c1ccc(-c2nc3ccccn3c2NC2CCCC2)nc1	6%	6%	7	16µM*	?	11
COc1ccc(-c2cc(C(=O)N3CCCCCC3)c3cc(C)ccc3n2)cc1	1%	8%	-3	?	?	-3
O=S(=O)(c1ccc2ccccc2c1)N(CC1CO1)c1ccccc1 (stereo unspecified)	6%	2%	-9	?	13µM*	-8
Cc1ccc(Sc2ccc(/C=C3/C(=O)NN(c4ccccc4)C3=O)o2)cc1	8%	23%	?	16µM*	?	-24
O=[N+]([O-])c1ccc(CS(=O)c2ccccc2)cc1 (stereo unspecified)	.	.	-4	-12%	-11%	12
COc1cccc(C(=O)Nc2cccc(C(=O)OCc3cc(=O)n4nc(C(C)C)sc4n3)c2)c1	-4%	.	.	-16%	-11%	.
O=C(COc1ccc(F)cc1)NCCNC(=O)COc1ccc(F)cc1	0%	3%	11	27%	-5%	12
Cc1ccc(CNC(=O)Cn2c(=O)cc(-c3ccccc3)c3c(C)nn(C)c32)cc1	6%	.	.	-15%	-17%	.
CCn1c(CCCOc2ccc(Cl)cc2Cl)nnc1SCC(=O)Nc1cc(F)ccc1C	2%	?	6	?	?	-59*
Cc1cc(C(=O)CSc2nc3ccccc3o2)c(C)n1C1CC1	9%	?	2	15µM*	21µM*	?
CC(=O)c1cccc(NS(=O)(=O)c2ccc(N/C=C\C(=O)c3ccc(F)cc3)cc2)c1	4%	?	-2	10µM*	13µM*	?
O=C(NCCc1ccccc1)c1ccc2c(c1)N(Cc1ccc(F)cc1Cl)C(=O)CS2	0%	.	.	-25%	-27%	.
COc1ccc(-n2c(=O)c(-c3ccc(Cl)cc3)nc3cnc(N(C)C)nc32)cc1	.	.	.	-2%	-20%	.
C=CC(=O)Nc1cccc(CN2C(=O)N(c3cc(OC)cc(OC)c3)Cc3cnc(NCCCCN(CC)CC)nc32)c1	.	.	-16	?	-12%	-60*
Cc1cc(C(=O)Nc2ccccc2N2CCOCC2)no1	0%[56.1 µM]	-1%	-2	4%	-4%	-1
Cc1ccc(Nc2nc(CSc3nnc(-c4cccnc4)n3-c3ccccc3C)cs2)cc1	4%	-29%	0	15µM*	15µM*	?
Cc1c(C(=O)NCc2ccco2)sc2nc(-c3ccccc3)cn12	7%	?	4	?	?	-15
COc1ccc(C(=O)NCC(c2cccnc2)N2CCc3ccccc32)cc1 (stereo unspecified)	-5%	.	.	?	9.2µM*	.
CCOC(=O)Cn1c(=O)n(CC2CCCO2)c2nc(-c3ccc(C)cc3)nc(C(N)=O)c21 (stereo unspecified)	2%	.	.	.	.	.
O=C1c2ccccc2C(=O)N1CC(O)CNc1ccc(Br)cc1 (stereo unspecified)	0%	0%	-14	16%	-1%	8
